From ChEMBL document CHEMBL3988442, “University of Dundee, Small-Polar-MMV Screening Library” (2021)
In all, about 48,000 compounds went through this assay and about 13,000 (27%) showed an effect of 50% or more. This is one part of the list.

These molecules were tested on Wolbachia pipientis (assay: Anti-Wolbachia Cell-Based Screen). Details: 5 µM.
Format: functional
Set-up: scale not given: in the data most compounds retested in dose-response had high values

SMILES	Percent Effect [%]
Cc1ccc2nc(CN(C)Cc3ccc(C)o3)cc(=O)n2c1	4.444
CCN(CC)S(=O)(=O)N1CCCC1CC(=O)c1cccs1 (stereo not drawn)	1.947
COc1ccc(C)cc1-n1cnnc1C1CCCN(C)C1 (stereo not drawn)	8.034
Cc1occc1C(=O)N1CCc2ncnc(C3CCOC3)c2CC1 (stereo not drawn)	-5.799
COc1ccc(CN2CC[C@H](NC(C)=O)[C@@H](O)CC2)c(F)c1	118.9
Cc1cccc(C(C(=O)N2CC(Oc3ccccc3F)C2)N(C)C)c1 (stereo not drawn)	3.868
CNC(=O)[C@@H]1CC[C@@H]2[C@@H](CCN2Cc2ccccc2F)O1.O=C(O)C(F)(F)F	-4.389
COc1cccc(CN2CCCC(Nc3cccc(F)c3)C2)c1O (stereo not drawn)	-12.95
Cc1cc(C)n(CC2CN(CC(=O)NC3CCCCC3)CCO2)n1 (stereo not drawn)	116.8
CC(C(=O)NCCOc1cccc(Cl)c1)n1cncn1 (stereo not drawn)	-0.6619
COc1ccc(CN[C@@H]2CO[C@H](CNC(=O)NC(C)C)[C@H]2O)cc1	1.543
CCOCCC(=O)NCC1COc2c(cccc2OC)C1 (stereo not drawn)	-9.333
CCOC(C)c1noc(CN2CCN(c3nnc(C)s3)CC2)n1 (stereo not drawn)	-0.8403
CCC(=O)c1ccc(OCC(=O)NCC2CC(CC)=NO2)cc1 (stereo not drawn)	0.5795
O=C(c1ccco1)N1CCO[C@@H]2CN(c3ncc(F)cn3)CC[C@@H]2C1	-7.545
CNS(=O)(=O)c1cccc(C(C)NCc2ccco2)c1 (stereo not drawn)	-0.2197
c1ccc(O[C@H]2COCCN(Cc3c[nH]c4ccccc34)C2)cc1	61.61
Cn1ccnc1C1CCCN(C(=O)c2ccncc2F)C1 (stereo not drawn)	111.1
Cc1nc(NCc2nnc(C)n2C)c2c(CC(C)C)csc2n1	119.2
COCc1nc(CNc2cccc(-c3nc(C)c(C)o3)c2)cs1	-0.1423
O=C(NCc1nncn1-c1ccccc1)C1CC(=O)N(CC2CC2)C1 (stereo not drawn)	-5.786
CCOCC(=O)N1CCC(c2nccn2C)CC1	-1.738
CC(C)OCc1ncn2c1CN(Cc1cnn(C)c1)CCC2.O=C(O)C(F)(F)F	-6.941
Cc1ccoc1C(=O)N1CCC(n2cc(CO)nn2)CC1	-7.426
CCC(CO)N(Cc1ccsc1)Cc1c(C)nn(C)c1Cl (stereo not drawn)	83.51
O=C(CCn1cncn1)N1CCCC(CO)(CCCc2ccccc2)C1 (stereo not drawn)	16.2
CC(C)c1nc(C2CCCN(C(=O)c3nccn4ccnc34)C2)no1 (stereo not drawn)	101.8

SMILES	Percent Effect [%]
COCCn1cnnc1Cn1ccnc1-c1ccsc1	-0.8108
Cn1cc(C(=O)N(Cc2ccco2)Cc2cccs2)ccc1=O	-5.076
NS(=O)(=O)c1ccc(CC(=O)N2CCCC(n3cccn3)C2)cc1 (stereo not drawn)	-6.435
CCCC(=O)N(CCCN1CCOCC1)c1nc2c(C)c(C)ccc2s1.Cl	4.916
CC(C)(CNC(=O)Nc1cccc(-c2cccs2)c1)C(N)=O	3.927
CCCc1nnc(N2CCN(Cc3ccccc3OC)CC2)o1	96.58
Cc1cc(C2CCCN(C(=O)c3ccc(OCC4CC4)nc3)C2)n[nH]1 (stereo not drawn)	-13.31
COc1cccc(S(=O)(=O)NC(=O)COC2CCCC2)c1	0.104
C=C(C)COc1ccccc1C(=O)NCCCc1nnn[nH]1	115.9
COc1cc(Cl)ccc1CNC(=O)N1CCC(n2cncn2)CC1	88.5
CC(C)c1cc(CN2CCC(N)CC2)on1	102.3
Cc1ccc(CN2CCOC3(COCCN(S(C)(=O)=O)C3)C2)o1.O=C(O)C(F)(F)F (stereo not drawn)	-4.149
CCCNC(=O)COc1cc(C)c2c(C)nn(-c3ccc(C)cc3)c2n1	109.7
COc1cccc2c1CCC2NC(=O)NCc1csc(N(C)C)n1 (stereo not drawn)	7.815
CN1CCN(Cc2ccccc2Oc2cncc(C(N)=O)n2)CC1	7.262
COCCC(=O)N1CC[C@H]2C(=O)N(c3ccsc3)CCO[C@H]2C1	-5.602
NC(=O)CCCNC(=O)Cc1cccc(I)c1	-16.28
CCc1nc(C2CCCN(C(=O)CCn3ccccc3=O)C2)no1 (stereo not drawn)	-2.479
Cc1ccccc1NC(=O)NCCn1nc(C(F)(F)F)n(C)c1=O	4.371
Cl.NC(C(=O)N1CCSc2ccccc2C1)c1ccccc1 (stereo not drawn)	93.09
CS(=O)(=O)N1CCc2ccc(=O)n(CC3CCOCC3)c2CC1	-13.75
CCN(C)C(=O)c1cccc(S(=O)(=O)NCCc2nc(C)cc(=O)[nH]2)c1	-0.1797
CNC(=O)c1cccc(CCNS(C)(=O)=O)c1	-1.562
O=C(c1cc(Cl)c2c(c1)OCO2)N1CCCC(n2ccnc2)C1 (stereo not drawn)	1.53
CCCn1c(O)nnc1SCC1OCCc2ccccc21 (stereo not drawn)	5.121
CC(NCc1ccc(OCC(N)=O)cc1)c1ccc(Cl)cc1.Cl (stereo not drawn)	-2.794
